# From PMC7862700, “An all-to-all approach to the identification of sequence-specific readers for epigenetic DNA modifications on cytosine”
# What was measured:
# Assay in all cases: DAPPL (digital affinity profiling via proximity ligation, sequencing); 10 mM Tris-HCl pH 7.5, 50 mM NaCl, 1 mM DTT, 4% glycerol, room temperature, 30 min; GST-TFs on glutathione beads, 16-mer random dsDNA library, 0.1% formaldehyde crosslink after washing; high values mean tight binding
# [1] = biological target: T1, FLI1 (Homo sapiens, UniProt Q01543 1-452); conditions: protein: recombinant; tags: N-terminal GST; dsDNA, one strand shown
# T1 sequence: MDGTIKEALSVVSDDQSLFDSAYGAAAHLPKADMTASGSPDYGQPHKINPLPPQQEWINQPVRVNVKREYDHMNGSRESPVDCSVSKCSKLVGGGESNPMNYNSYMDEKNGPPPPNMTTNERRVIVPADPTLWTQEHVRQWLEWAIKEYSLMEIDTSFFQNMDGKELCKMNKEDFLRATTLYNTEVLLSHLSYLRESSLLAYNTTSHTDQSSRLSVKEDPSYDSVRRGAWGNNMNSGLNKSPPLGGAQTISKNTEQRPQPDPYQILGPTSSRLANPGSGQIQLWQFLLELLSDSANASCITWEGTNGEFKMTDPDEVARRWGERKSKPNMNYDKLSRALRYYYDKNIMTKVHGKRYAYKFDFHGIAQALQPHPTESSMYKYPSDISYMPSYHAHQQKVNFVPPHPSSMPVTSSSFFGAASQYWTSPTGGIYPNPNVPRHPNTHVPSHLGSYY
# How it was run: (§1)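 Human transcription factors fused to GST were expressed in yeast, captured on glutathione beads, given DNA barcodes and pooled with a GST-only negative control. Pools were incubated with 200 nmole of a 16-mer random double-stranded DNA library in Tris/NaCl/DTT/glycerol buffer at room temperature for 30 min. They were then washed, crosslinked with 0.1% formaldehyde, proximity-ligated (BsaI/T4 ligase, 1 h, 37 °C), PCR-amplified and sequenced on an Illumina NextSeq500. Binding signal is each 6-mer's read frequency for a factor divided by its frequency for the GST control.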
# [2] = biological target: T2, ELK1 (Homo sapiens, UniProt P19419 1-428); conditions: protein: recombinant; tags: N-terminal GST; dsDNA, one strand shown
# T2 sequence: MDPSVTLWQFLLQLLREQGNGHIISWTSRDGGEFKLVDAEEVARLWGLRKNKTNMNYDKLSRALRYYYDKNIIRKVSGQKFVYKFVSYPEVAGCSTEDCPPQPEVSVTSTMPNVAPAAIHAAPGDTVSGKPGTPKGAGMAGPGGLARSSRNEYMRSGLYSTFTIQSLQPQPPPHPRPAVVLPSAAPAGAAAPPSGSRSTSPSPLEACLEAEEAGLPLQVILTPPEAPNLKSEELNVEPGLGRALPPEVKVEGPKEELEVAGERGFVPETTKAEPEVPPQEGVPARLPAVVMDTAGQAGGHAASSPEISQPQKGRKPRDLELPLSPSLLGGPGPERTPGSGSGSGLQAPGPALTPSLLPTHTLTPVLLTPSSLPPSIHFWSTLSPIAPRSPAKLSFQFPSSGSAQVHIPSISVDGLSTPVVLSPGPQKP
# How it was run: as §1
# [3] = biological target: T3, GABPA (Homo sapiens, UniProt Q06546 1-454); conditions: protein: recombinant; tags: N-terminal GST; dsDNA, one strand shown
# T3 sequence: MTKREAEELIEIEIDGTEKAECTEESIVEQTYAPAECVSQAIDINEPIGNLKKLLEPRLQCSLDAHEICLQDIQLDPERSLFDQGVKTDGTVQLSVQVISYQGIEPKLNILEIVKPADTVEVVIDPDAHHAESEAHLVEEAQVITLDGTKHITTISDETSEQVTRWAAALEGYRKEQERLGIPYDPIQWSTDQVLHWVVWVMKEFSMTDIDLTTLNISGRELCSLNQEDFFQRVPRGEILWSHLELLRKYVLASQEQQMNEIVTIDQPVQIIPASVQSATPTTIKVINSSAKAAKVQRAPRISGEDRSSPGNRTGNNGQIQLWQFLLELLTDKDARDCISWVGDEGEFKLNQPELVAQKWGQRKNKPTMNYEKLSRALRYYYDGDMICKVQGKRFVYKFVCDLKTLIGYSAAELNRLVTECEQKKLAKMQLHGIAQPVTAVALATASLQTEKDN
# How it was run: as §1
# [4] = biological target: T4, ERG (Homo sapiens, UniProt P11308 1-479); conditions: protein: recombinant; tags: N-terminal GST; dsDNA, one strand shown
# T4 sequence: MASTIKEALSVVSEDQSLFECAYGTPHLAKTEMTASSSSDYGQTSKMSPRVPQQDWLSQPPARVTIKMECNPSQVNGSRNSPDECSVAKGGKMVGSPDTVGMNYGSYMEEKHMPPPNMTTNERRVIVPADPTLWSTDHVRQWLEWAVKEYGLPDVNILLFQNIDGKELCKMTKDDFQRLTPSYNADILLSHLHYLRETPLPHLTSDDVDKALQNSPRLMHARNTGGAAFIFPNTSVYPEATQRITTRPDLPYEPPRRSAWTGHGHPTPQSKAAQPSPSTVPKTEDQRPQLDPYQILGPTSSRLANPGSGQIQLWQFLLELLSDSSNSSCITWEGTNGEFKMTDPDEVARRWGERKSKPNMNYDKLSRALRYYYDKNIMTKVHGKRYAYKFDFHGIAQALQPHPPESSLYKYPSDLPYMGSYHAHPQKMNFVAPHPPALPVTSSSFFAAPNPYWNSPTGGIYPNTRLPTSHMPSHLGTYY
# How it was run: as §1
# [5] = biological target: ELF1 (Homo sapiens, UniProt P32519 1-619); conditions: protein: recombinant; tags: N-terminal GST; dsDNA, one strand shown
# ELF1, sequence (P32519 whole entry): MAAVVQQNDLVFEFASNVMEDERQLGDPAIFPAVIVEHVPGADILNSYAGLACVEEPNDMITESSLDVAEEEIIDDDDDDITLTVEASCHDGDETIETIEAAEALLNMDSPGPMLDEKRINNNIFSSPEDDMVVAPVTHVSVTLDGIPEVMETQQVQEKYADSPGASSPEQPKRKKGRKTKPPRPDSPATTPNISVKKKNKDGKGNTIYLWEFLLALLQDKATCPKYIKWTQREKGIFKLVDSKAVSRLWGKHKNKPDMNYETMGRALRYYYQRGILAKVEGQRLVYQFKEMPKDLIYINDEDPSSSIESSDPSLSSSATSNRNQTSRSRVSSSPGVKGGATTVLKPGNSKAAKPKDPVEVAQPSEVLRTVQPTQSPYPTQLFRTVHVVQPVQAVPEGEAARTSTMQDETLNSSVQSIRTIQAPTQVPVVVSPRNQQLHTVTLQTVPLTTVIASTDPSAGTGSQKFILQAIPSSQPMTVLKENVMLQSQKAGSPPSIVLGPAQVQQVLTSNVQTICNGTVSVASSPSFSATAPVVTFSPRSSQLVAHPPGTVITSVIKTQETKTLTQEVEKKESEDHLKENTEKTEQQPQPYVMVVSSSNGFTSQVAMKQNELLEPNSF
# How it was run: as §1
# [6] = biological target: T5, EHF (Homo sapiens, UniProt Q9NZC4 1-300); conditions: protein: recombinant; tags: N-terminal GST; dsDNA, one strand shown
# T5 sequence: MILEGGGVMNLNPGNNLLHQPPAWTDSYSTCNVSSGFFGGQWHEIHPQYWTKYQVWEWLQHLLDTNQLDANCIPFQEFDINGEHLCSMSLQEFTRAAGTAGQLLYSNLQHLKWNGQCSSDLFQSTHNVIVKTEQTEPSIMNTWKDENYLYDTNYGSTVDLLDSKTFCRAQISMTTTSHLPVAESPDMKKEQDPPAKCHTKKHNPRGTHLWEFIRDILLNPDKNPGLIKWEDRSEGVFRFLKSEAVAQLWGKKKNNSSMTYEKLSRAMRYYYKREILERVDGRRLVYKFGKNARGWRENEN
# How it was run: as §1
# [7] = biological target: SPI1 (Homo sapiens, UniProt P17947 1-270); conditions: protein: recombinant; tags: N-terminal GST; dsDNA, one strand shown
# How it was run: as §1
# [8] = biological target: SPIB (Homo sapiens, UniProt Q01892 1-262); conditions: protein: recombinant; tags: N-terminal GST; dsDNA, one strand shown
# SPIB, sequence (Q01892 whole entry): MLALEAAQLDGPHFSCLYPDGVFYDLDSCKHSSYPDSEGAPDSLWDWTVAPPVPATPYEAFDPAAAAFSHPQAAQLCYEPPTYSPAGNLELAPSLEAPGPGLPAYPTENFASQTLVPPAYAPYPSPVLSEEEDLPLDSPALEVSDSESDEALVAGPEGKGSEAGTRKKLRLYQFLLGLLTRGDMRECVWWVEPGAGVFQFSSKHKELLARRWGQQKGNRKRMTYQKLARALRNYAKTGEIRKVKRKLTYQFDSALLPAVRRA
# How it was run: as §1
# [9] = biological target: T6, ELK3 (Homo sapiens, UniProt P41970 1-407); conditions: protein: recombinant; tags: N-terminal GST; dsDNA, one strand shown
# T6 sequence: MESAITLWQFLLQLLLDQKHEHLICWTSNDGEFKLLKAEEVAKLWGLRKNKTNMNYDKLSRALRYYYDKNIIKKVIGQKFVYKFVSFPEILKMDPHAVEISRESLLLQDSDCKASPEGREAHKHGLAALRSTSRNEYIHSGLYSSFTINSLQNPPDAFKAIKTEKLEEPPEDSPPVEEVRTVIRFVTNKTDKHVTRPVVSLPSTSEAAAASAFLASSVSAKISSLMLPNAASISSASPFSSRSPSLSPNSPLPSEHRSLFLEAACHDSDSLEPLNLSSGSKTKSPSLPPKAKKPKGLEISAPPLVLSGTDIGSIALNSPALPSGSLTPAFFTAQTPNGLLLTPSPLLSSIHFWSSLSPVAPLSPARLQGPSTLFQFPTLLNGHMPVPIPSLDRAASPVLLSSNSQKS
# How it was run: as §1
# [10] = biological target: T7, FEV (Homo sapiens, UniProt Q99581 1-238); conditions: protein: recombinant; tags: N-terminal GST; dsDNA, one strand shown
# T7 sequence: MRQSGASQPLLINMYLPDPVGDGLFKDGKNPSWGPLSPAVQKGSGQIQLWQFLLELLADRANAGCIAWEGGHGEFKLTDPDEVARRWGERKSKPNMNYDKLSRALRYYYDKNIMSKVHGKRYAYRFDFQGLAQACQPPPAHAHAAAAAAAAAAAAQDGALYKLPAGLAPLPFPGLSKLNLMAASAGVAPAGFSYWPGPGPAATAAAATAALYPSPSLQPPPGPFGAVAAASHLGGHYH
# How it was run: as §1
# [11] = biological target: ETV5 (Homo sapiens, UniProt P41161 1-510); conditions: protein: recombinant; tags: N-terminal GST; dsDNA, one strand shown
# ETV5, sequence (P41161 whole entry): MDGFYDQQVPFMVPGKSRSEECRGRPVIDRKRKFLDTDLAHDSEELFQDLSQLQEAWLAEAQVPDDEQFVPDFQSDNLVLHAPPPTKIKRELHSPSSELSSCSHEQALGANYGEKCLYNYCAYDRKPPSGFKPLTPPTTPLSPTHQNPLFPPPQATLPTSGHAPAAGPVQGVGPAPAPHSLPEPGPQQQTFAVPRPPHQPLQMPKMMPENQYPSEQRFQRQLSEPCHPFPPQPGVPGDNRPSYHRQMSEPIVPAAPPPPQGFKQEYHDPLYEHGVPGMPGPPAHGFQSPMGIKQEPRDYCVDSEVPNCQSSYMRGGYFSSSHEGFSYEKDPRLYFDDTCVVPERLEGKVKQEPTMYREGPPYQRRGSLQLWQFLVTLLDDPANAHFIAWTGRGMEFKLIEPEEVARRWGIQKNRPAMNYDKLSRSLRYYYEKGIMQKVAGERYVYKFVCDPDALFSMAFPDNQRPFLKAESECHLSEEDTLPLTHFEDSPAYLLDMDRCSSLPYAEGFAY
# How it was run: as §1
# [12] = biological target: HSF1 (Homo sapiens, UniProt Q00613 1-529); conditions: protein: recombinant; tags: N-terminal GST; chain copies: 3; dsDNA, one strand shown
# HSF1, sequence (Q00613 whole entry): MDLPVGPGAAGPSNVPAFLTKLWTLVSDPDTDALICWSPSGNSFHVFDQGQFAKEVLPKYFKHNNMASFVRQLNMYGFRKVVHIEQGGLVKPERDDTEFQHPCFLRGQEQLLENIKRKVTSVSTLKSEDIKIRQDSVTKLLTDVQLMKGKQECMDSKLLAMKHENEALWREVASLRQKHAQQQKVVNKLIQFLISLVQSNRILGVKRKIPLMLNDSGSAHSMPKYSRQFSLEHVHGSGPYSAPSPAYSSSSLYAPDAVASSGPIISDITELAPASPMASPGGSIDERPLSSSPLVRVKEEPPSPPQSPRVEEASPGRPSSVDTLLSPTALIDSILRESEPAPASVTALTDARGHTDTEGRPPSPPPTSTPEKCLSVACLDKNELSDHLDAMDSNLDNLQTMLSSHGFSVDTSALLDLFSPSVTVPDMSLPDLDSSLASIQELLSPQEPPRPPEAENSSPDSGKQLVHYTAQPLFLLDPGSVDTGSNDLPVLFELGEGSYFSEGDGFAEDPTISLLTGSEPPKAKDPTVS
# How it was run: as §1
# [13] = biological target: T8, SPIC (Homo sapiens, UniProt Q8N5J4 1-248); conditions: protein: recombinant; tags: N-terminal GST; dsDNA, one strand shown
# T8 sequence: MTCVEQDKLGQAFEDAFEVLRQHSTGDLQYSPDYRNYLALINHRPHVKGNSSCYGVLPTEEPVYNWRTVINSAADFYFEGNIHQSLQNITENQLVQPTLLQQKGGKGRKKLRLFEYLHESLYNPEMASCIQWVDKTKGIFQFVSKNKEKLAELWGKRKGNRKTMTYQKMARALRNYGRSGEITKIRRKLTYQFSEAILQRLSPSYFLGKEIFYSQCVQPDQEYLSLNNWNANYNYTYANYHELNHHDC
# How it was run: as §1
# [14] = biological target: ELF4 (Homo sapiens, UniProt Q99607 1-663); conditions: protein: recombinant; tags: N-terminal GST; dsDNA, one strand shown
# ELF4, sequence (Q99607 whole entry): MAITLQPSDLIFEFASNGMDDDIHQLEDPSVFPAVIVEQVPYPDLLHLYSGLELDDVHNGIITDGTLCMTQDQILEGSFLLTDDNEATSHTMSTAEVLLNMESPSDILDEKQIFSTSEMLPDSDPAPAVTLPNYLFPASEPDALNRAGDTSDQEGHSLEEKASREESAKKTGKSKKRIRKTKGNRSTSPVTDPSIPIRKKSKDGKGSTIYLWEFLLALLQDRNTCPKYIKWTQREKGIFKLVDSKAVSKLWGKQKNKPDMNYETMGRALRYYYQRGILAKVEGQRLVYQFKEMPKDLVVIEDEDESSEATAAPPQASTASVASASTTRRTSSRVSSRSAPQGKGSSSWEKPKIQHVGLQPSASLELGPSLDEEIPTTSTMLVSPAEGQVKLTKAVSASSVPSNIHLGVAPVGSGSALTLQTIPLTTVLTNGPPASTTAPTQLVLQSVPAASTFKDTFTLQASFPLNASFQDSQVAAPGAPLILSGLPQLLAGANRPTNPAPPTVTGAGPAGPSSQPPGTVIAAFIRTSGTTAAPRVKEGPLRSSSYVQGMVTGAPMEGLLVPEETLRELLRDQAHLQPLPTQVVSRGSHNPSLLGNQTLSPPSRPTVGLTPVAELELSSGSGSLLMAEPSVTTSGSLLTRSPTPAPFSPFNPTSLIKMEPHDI
# How it was run: as §1
# [15] = biological target: T9, ELK4 (Homo sapiens, UniProt P28324-2 1-405); conditions: protein: recombinant; tags: N-terminal GST; dsDNA, one strand shown
# T9 sequence: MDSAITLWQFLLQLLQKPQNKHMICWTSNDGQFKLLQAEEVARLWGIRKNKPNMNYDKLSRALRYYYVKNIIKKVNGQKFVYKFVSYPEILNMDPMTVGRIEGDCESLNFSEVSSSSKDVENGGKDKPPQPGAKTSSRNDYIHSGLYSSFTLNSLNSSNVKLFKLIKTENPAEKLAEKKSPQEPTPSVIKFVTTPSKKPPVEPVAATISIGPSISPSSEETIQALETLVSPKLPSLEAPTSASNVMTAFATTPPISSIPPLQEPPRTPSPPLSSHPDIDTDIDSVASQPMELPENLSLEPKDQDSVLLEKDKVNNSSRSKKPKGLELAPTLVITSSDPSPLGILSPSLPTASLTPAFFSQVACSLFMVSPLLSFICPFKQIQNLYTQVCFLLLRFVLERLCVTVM
# How it was run: as §1
# [16] = biological target: T10, ETV2 (Homo sapiens, UniProt O00321 1-342); conditions: protein: recombinant; tags: N-terminal GST; dsDNA, one strand shown
# T10 sequence: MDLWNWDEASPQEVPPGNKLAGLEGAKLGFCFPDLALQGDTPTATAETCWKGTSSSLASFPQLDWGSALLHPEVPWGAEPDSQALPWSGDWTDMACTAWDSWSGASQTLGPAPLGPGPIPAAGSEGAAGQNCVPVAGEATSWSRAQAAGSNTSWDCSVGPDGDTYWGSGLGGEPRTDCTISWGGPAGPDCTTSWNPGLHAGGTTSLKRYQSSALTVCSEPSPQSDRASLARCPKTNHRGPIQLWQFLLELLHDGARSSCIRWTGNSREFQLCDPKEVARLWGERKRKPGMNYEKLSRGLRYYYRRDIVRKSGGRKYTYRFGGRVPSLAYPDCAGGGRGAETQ
# How it was run: as §1
# [17] = biological target: T11, ELF3 (Homo sapiens, UniProt P78545 1-371); conditions: protein: recombinant; tags: N-terminal GST; dsDNA, one strand shown
# T11 sequence: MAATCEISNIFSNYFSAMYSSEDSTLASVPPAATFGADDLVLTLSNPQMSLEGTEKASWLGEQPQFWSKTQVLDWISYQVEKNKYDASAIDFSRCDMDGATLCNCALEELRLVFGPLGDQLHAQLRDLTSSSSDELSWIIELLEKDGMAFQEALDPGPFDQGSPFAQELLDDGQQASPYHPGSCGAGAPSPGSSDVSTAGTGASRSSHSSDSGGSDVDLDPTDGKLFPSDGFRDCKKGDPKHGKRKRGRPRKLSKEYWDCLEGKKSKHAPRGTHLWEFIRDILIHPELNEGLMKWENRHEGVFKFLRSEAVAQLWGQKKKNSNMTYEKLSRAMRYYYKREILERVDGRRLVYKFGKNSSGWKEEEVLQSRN
# How it was run: as §1
# [18] = biological target: CRX (Homo sapiens, UniProt O43186 1-299); conditions: protein: recombinant; tags: N-terminal GST; dsDNA, one strand shown
# CRX, sequence (O43186 whole entry): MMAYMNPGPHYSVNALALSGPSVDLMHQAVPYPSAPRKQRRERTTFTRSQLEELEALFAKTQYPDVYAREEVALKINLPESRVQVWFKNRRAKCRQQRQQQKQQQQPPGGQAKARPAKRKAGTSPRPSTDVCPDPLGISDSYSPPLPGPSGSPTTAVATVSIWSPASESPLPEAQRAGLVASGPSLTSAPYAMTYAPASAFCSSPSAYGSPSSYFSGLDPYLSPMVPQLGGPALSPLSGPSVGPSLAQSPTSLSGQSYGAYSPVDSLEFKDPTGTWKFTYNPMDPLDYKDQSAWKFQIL
# How it was run: as §1
# [19] = biological target: ETV1 (Homo sapiens, UniProt P50549 1-477); conditions: protein: recombinant; tags: N-terminal GST; dsDNA, one strand shown
# ETV1, sequence (P50549 whole entry): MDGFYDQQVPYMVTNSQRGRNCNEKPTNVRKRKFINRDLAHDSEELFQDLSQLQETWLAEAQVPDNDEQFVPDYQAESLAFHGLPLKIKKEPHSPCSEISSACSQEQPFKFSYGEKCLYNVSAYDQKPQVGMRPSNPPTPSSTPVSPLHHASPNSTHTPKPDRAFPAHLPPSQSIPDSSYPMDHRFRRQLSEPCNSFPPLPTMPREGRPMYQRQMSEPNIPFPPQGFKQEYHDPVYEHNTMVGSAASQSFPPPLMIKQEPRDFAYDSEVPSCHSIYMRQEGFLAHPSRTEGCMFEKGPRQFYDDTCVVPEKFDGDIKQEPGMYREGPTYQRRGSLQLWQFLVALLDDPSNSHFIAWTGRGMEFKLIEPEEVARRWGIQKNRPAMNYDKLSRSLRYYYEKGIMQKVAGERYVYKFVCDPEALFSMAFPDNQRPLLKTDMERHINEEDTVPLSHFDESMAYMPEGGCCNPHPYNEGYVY
# How it was run: as §1
sequence,measurement,setting,value
TCACGA,binding signal,[1],"1.09 fold enrichment (6-mer frequency, TF over GST control)"
same,binding signal,[2],"1.19 fold enrichment (6-mer frequency, TF over GST control)"
same,binding signal,[3],"1.09 fold enrichment (6-mer frequency, TF over GST control)"
same,binding signal,[4],"1.1 fold enrichment (6-mer frequency, TF over GST control)"
same,binding signal,[5],"1.13 fold enrichment (6-mer frequency, TF over GST control)"
same,binding signal,[6],"1.21 fold enrichment (6-mer frequency, TF over GST control)"
same,binding signal,[7],"1.06 fold enrichment (6-mer frequency, TF over GST control)"
same,binding signal,[8],"1.04 fold enrichment (6-mer frequency, TF over GST control)"
same,binding signal,[9],"1.21 fold enrichment (6-mer frequency, TF over GST control)"
same,binding signal,[10],"1.05 fold enrichment (6-mer frequency, TF over GST control)"
same,binding signal,[11],"1.09 fold enrichment (6-mer frequency, TF over GST control)"
same,binding signal,[12],"1.37 fold enrichment (6-mer frequency, TF over GST control)"
same,binding signal,[13],"1.1 fold enrichment (6-mer frequency, TF over GST control)"
same,binding signal,[14],"1.27 fold enrichment (6-mer frequency, TF over GST control)"
same,binding signal,[15],"1.19 fold enrichment (6-mer frequency, TF over GST control)"
same,binding signal,[16],"1.12 fold enrichment (6-mer frequency, TF over GST control)"
same,binding signal,[17],"1.17 fold enrichment (6-mer frequency, TF over GST control)"
same,binding signal,[18],"1.1 fold enrichment (6-mer frequency, TF over GST control)"
same,binding signal,[19],"1.13 fold enrichment (6-mer frequency, TF over GST control)"
